Measured values reported in PubChem BioAssay AID1159580 (chemical genetic matrix, 2015).
Out of some 5,500 compounds screened, about 2,000 (36%) were called active. Roughly 18% stayed inconclusive and do not appear here. The list shows a part of the results. Unmarked numbers belong to inactive results. No stated cut-off is given here; in the data, active means normalized growth mostly below about 0.91 (no sharp cut-off); inconclusive means no clear call, values can overlap the other calls; inactive means mostly above about 0.92.

Assay: chemical genetic growth profiling, strain panel (AID 1159580);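 further: tested at 20 µM; growth read once vehicle control cultures reached saturation at 30 °C; 1 = growth at the plate median or of vehicle wells; lower values mean less growth of the strain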
Settings: S. cerevisiae deletion strains, growth OD

For O=c1c(O)c(-c2ccc(O)c(O)c2)oc2c(O)c(O)cc(O)c12, the normalized growth (locus YAL021C, strain ccr4, active compounds read low) was 0.864 (active), the normalized growth (locus YAL026C, strain drs2, active compounds read low) was 0.954 and the normalized growth (locus YAL030W, strain snc1, active compounds read low) was 1. For the same molecule, the normalized growth (locus YBL061C, strain skt5, active compounds read low) was 0.925, the normalized growth (locus YBR009C, strain hhf1, active compounds read low) was 1.04 and the normalized growth (locus YBR023C, strain chs3, active compounds read low) was 0.929. For the same molecule, the normalized growth (locus YBR171W, strain sec66, active compounds read low) was 1.02, the normalized growth (locus YBR231C, strain swc5, active compounds read low) was 0.927 and the normalized growth (locus YBR279W, strain paf1, active compounds read low) was 0.994. The normalized growth (locus YCL011C, strain gbp2, active compounds read low) was 1.01, the normalized growth (locus YCL016C, strain dcc1, active compounds read low) was 0.991 and the normalized growth (locus YCL061C, strain MRC1, active compounds read low) was 0.989. For the same molecule, the normalized growth (locus YCL069W, strain vba3, active compounds read low) was 1.01, the normalized growth (locus YCR088W, strain abp1, active compounds read low) was 1.02 and the normalized growth (locus YDL005C, strain med2, active compounds read low) was 1.03. It also gave a normalized growth (locus YDL040C, strain nat1, active compounds read low) of 1.02, a normalized growth (locus YDR001C, strain nth1, active compounds read low) of 1.02 and a normalized growth (locus YDR069C, strain doa4, active compounds read low) of 0.906. For the same molecule, the normalized growth (locus YDR137W, strain rgp1, active compounds read low) was 1.02, the normalized growth (locus YDR159W, strain sac3, active compounds read low) was 1.13 [resistant] (active) and the normalized growth (locus YDR195W, strain ref2) was 1.01. It also gave a normalized growth (locus YDR297W, strain sur2, active compounds read low) of 1, a normalized growth (locus YDR334W, strain swr1, active compounds read low) of 0.983 and a normalized growth (locus YDR335W, strain msn5, active compounds read low) of 0.994. It also gave a normalized growth (locus YDR392W, strain spt3, active compounds read low) of 1.04, a normalized growth (locus YEL003W, strain gim4, active compounds read low) of 0.996 and a normalized growth (locus YEL037C, strain rad23, active compounds read low) of 0.987. For the same molecule, the normalized growth (locus YEL061C, strain CIN8 (second series), active compounds read low) was 1.01, the normalized growth (locus YER015W, strain faa2, active compounds read low) was 0.98 and the normalized growth (locus YER016W, strain bim1, active compounds read low) was 1.02. The normalized growth (locus YER111C, strain swi4, active compounds read low) was 0.942, the normalized growth (locus YER155C, strain BEM2 (second series), active compounds read low) was 0.984 and the normalized growth (locus YFR010W, strain ubp6, active compounds read low) was 0.932. The normalized growth (locus YGL167C, strain pmr1, active compounds read low) was 1.01, the normalized growth (locus YGL173C, strain kem1, active compounds read low) was 0.947 and the normalized growth (locus YGL227W, strain vid30, active compounds read low) was 1.03. For the same molecule, the normalized growth (locus YGL240W, strain doc1, active compounds read low) was 1.11, the normalized growth (locus YGL253W, strain hxk2, active compounds read low) was 1 and the normalized growth (locus YHR013C, strain ard1, active compounds read low) was 0.931. The normalized growth (locus YHR027C, strain rpn1, active compounds read low) was 0.983, the normalized growth (locus YHR030C, strain SLT2, active compounds read low) was 1 and the normalized growth (locus YHR079C, strain IRE1, active compounds read low) was 1.02. It also gave a normalized growth (locus YHR142W, strain chs7, active compounds read low) of 0.891, a normalized growth (locus YJL092W, strain hpr5, active compounds read low) of 1.02 and a normalized growth (locus YJL095W, strain BCK1 (second series), active compounds read low) of 0.993. For the same molecule, the normalized growth (locus YJL095W, strain BCK1, active compounds read low) was 1.02, the normalized growth (locus YJL115W, strain asf1, active compounds read low) was 1.01 and the normalized growth (locus YJL129C, strain trk1, active compounds read low) was 1.08. For the same molecule, the normalized growth (locus YJL154C, strain vps35, active compounds read low) was 1.02, the normalized growth (locus YJL164C, strain tpk1, active compounds read low) was 0.959 and the normalized growth (locus YJL166W, strain qcr8, active compounds read low) was 0.995. It also gave a normalized growth (locus YJL187C, strain SWE1, active compounds read low) of 0.997, a normalized growth (locus YJR066W, strain TOR1, active compounds read low) of 0.967 and a normalized growth (locus YKL160W, strain elf1, active compounds read low) of 0.942. For the same molecule, the normalized growth (locus YKR026C, strain gcn3, active compounds read low) was 1.01, the normalized growth (locus YKR091W, strain srl3, active compounds read low) was 1.03 and the normalized growth (locus YLL001W, strain dnm1, active compounds read low) was 1.03. The normalized growth (locus YLL026W, active compounds read low) was 1.02, the normalized growth (locus YLL041C, strain sdh2, active compounds read low) was 1.01 and the normalized growth (locus YLR027C, strain aat2, active compounds read low) was 0.992. For the same molecule, the normalized growth (locus YLR113W, strain HOG1, active compounds read low) was 1.12, the normalized growth (locus YLR221C, strain rsa3, active compounds read low) was 0.981 and the normalized growth (locus YLR258W, strain gsy2, active compounds read low) was 1.01. It also gave a normalized growth (locus YLR262C, strain YPT6 (second series), active compounds read low) of 0.919, a normalized growth (locus YLR320W, strain mms22, active compounds read low) of 1.02 and a normalized growth (locus YLR342W, strain FKS1, active compounds read low) of 0.967. It also gave a normalized growth (locus YLR357W, strain rsc2, active compounds read low) of 0.889, a normalized growth (locus YLR370C, strain arc18, active compounds read low) of 0.938 and a normalized growth (locus YLR384C, strain iki3, active compounds read low) of 1.01. It also gave a normalized growth (locus YML120C, strain ndi1, active compounds read low) of 1, a normalized growth (locus YMR058W, strain fet3, active compounds read low) of 0.921 and a normalized growth (locus YMR125W, strain sto1, active compounds read low) of 1.03. It also gave a normalized growth (locus YMR129W, active compounds read low) of 1.02, a normalized growth (locus YMR205C, strain PFK2, active compounds read low) of 1.06 and a normalized growth (locus YMR231W, strain pep5, active compounds read low) of 0.999. The normalized growth (locus YNL071W, strain lat1, active compounds read low) was 1.01, the normalized growth (locus YNL183C, strain NPR1, active compounds read low) was 0.997 and the normalized growth (locus YNL209W, strain ssb2, active compounds read low) was 0.94. It also gave a normalized growth (locus YNL248C, strain rpa49, active compounds read low) of 1, a normalized growth (locus YNL322C, strain KRE1 (second series), active compounds read low) of 1.01 and a normalized growth (locus YNR049C, strain mso1, active compounds read low) of 1.02. The normalized growth (locus YOR001W, strain rrp6, active compounds read low) was 0.981, the normalized growth (locus YOR070C, strain gyp1, active compounds read low) was 1.01 and the normalized growth (locus YOR080W, strain dia2, active compounds read low) was 1.01. It also gave a normalized growth (locus YOR083W, strain WHI5, active compounds read low) of 0.931, a normalized growth (locus YOR106W, strain vam3, active compounds read low) of 0.872 and a normalized growth (locus YOR231W, strain MKK1, active compounds read low) of 1.03. It also gave a normalized growth (locus YOR265W, strain rbl2, active compounds read low) of 1, a normalized growth (locus YOR270C, strain vph1, active compounds read low) of 0.948 and a normalized growth (locus YOR290C, strain snf2, active compounds read low) of 0.962. For the same molecule, the normalized growth (locus YPL051W, strain arl3, active compounds read low) was 0.92, the normalized growth (locus YPL078C, strain atp4, active compounds read low) was 0.963 and the normalized growth (locus YPL106C, strain sse1, active compounds read low) was 1. For the same molecule, the normalized growth (locus YPL240C, strain hsp82, active compounds read low) was 0.994 and the normalized growth (locus YPL256C, strain CLN2, active compounds read low) was 1.04.
